System: Vero E6 infected with SARS-CoV-2
Assay: inhibition of SARS-CoV-2 cytopathic effect; higher = more antiviral protection, active = above 15
Settings: 48 h

Measured: inhibition of SARS-CoV-2 cytopathic effect

CC(=O)N[C@H]1[C@H]([C@H](O)[C@H](O)CO)OC(C(=O)O)=C[C@@H]1NC(=N)N [zanamivir]
inactive: 1 nM 0.39% | 8.33 nM 0.16% | 100 nM -0.26% | 833.33 nM 2.6% | 10000 nM 2.28%

CC(C)N(CC[C@H](c1ccccc1)c1cc(CO)ccc1O)C(C)C [5-hydroxymethyl-tolterodine]
inactive: 1 nM -1.98% | 8.33 nM -1.4% | 100 nM -1.82% | 833.33 nM 2.8% | 10000 nM -3.28%

Cc1c(NC(=O)c2cc3c(s2)CCCC3)cccc1-c1cn(C)c(=O)c(Nc2ccc(C3C(=O)N(C)CCN3C)cc2)n1 (stereo in doubt)
inactive: 1 nM 2.73% | 8.33 nM -3.85% | 100 nM 3.38% | 833.33 nM 3.72% | 10000 nM 7.34%

c1ccc(CCCN2CCN(CCOC(c3ccccc3)c3ccccc3)CC2)cc1
inactive: 1 nM 0.71% | 8.33 nM 0.97% | 100 nM -0.18% | 833.33 nM 0.61% | 10000 nM -1.85%

CC(C)(C)c1cc(C=C(C#N)C#N)cc(C(C)(C)C)c1O [tyrphostin-A9]
inactive: 1 nM 1.9% | 8.33 nM 1.44% | 100 nM 4.1% | 833.33 nM 8.55% | 10000 nM 6.42%

CNCC(O)c1ccc(O)c(O)c1 (racemic) [DL-Adrenaline]
inactive: 1 nM 1.39% | 8.33 nM -1.53% | 100 nM 1.56% | 833.33 nM -2.05% | 10000 nM -1.47%

CC(C)(C)[C@]1(O)CCN2C[C@H]3c4ccccc4CCc4cccc(c43)[C@@H]2C1 [butaclamol]
inactive: 1 nM 1.69% | 8.33 nM 1.31% | 100 nM 0.21% | 833.33 nM 1.72% | 10000 nM -3.01%

O=C1c2ccccc2C(=O)C1c1ccc(Cl)cc1 [chlorindione]
inactive: 1 nM -5.54% | 8.33 nM -6.24% | 100 nM -3.27% | 833.33 nM 0.64% | 10000 nM 0.34%

CN(C)c1ccc(C(=C2C=CC(=[N+](C)C)C=C2)c2ccc(N(C)C)cc2)cc1 [crystal-violet]
inactive: 1 nM -0.43% | 8.33 nM 1.49% | 100 nM 0.27% | 833.33 nM -11.4% | 10000 nM -22.8%

Cn1c(=O)cnn(CCCCN2CCN(c3ncccn3)CC2)c1=O
inactive: 1 nM 0.44% | 8.33 nM -0.24% | 100 nM 1.14% | 833.33 nM -0.77% | 10000 nM 1.05%

Cc1cccc(Cc2c[nH]cn2)c1C [detomidine]
inactive: 1 nM -2.36% | 8.33 nM -0.01% | 100 nM 1.67% | 833.33 nM -2.3% | 10000 nM 2.25%

CC1(C)CCC2=C(O1)c1ccccc1C(=O)C2=O [beta-lapachone]
inactive: 1 nM -0.31% | 8.33 nM 0.37% | 100 nM -2.74% | 833.33 nM -1.46% | 10000 nM 10.9%

COc1ccc2cc(CCC(C)=O)ccc2c1 [nabumetone]
inactive: 1 nM 0.72% | 8.33 nM 0.69% | 100 nM -4.19% | 833.33 nM -1.8% | 10000 nM -0.03%

O=C(O)c1cc(=O)[nH]c(=O)[nH]1 [orotic-acid]
inactive: 1 nM -2.95% | 8.33 nM 1.49% | 100 nM -1% | 833.33 nM 0.78% | 10000 nM 0.21%

O=C(Nc1cccc(C(F)(F)F)c1)Nc1ccc(Br)cc1-c1nnn[nH]1
inactive: 1 nM 1.75% | 8.33 nM 3.12% | 100 nM 2.2% | 833.33 nM 3.69% | 10000 nM 4.81%

COc1ccc(/C=C\c2cc(OC)c(OC)c(OC)c2)cc1OP(=O)(O)O [fosbretabulin]
inactive: 1 nM 0.43% | 8.33 nM 0.77% | 100 nM -1.34% | 833.33 nM -0.84% | 10000 nM -0.38%

O=[N+]([O-])c1cccc2cn[nH]c12 [7-nitroindazole]
inactive: 1 nM -1.89% | 8.33 nM 1.76% | 100 nM 3.57% | 833.33 nM 4.56% | 10000 nM -1.2%

CCOc1ccc(-c2ccc(Cn3c(CC(C)(C)C(=O)O)c(SC(C)(C)C)c4cc(OCc5ccc(C)cn5)ccc43)cc2)cn1
inactive: 1 nM 1.07% | 8.33 nM 0.1% | 100 nM -0.84% | 833.33 nM -0.16% | 10000 nM -0.78%

O=c1cc(-c2cccc3c2Sc2ccccc2S3)oc(N2CCOCC2)c1
inactive: 1 nM 2.07% | 8.33 nM -2.3% | 100 nM -0.67% | 833.33 nM 3.55% | 10000 nM -1.33%

CC(=O)c1ccc2c(c1)[C@H](NC(=O)c1ccc(F)c(Cl)c1)[C@H](O)C(C)(C)O2 [tonabersat]
inactive: 1 nM -2.31% | 8.33 nM -1.2% | 100 nM -0.8% | 833.33 nM 1.11% | 10000 nM -2.32%

CCn1cc(C(=O)O)c(=O)c2ccc(C)nc21 [nalidixic-acid]
inactive: 1 nM 0.83% | 8.33 nM 1.11% | 100 nM 0.89% | 833.33 nM 0.77% | 10000 nM -0.57%

C=CC(=O)Nc1ccc2ncnc(Nc3ccc(OCc4cccc(F)c4)c(Cl)c3)c2c1
inactive: 1 nM -1.9% | 8.33 nM 1.55% | 100 nM -0.97% | 833.33 nM -0.61% | 10000 nM -3.89%

CN1C(=O)COc2c(C(=O)NC3CN4CCC3CC4)cc(Cl)cc21 (stereo not given) [azasetron]
inactive: 1 nM 1.97% | 8.33 nM 1.89% | 100 nM 0.9% | 833.33 nM -0.56% | 10000 nM -0.16%

CC(=C(CCO)SSCC1CCCO1)N(C=O)Cc1cnc(C)nc1N (stereo in doubt) [fursultiamine]
inactive: 1 nM 2.52% | 8.33 nM 0.44% | 100 nM 2.45% | 833.33 nM -1.75% | 10000 nM -2.11%

OC(CCN1CCCCC1)(c1ccccc1)C1CC2C=CC1C2 (stereo not given) [biperiden]
inactive: 1 nM 0.1% | 8.33 nM -0.07% | 100 nM 0.23% | 833.33 nM -2.88% | 10000 nM -2%

CCCCC(=O)N(Cc1ccc(-c2ccccc2-c2nnn[nH]2)cc1)[C@H](C(=O)O)C(C)C [valsartan]
inactive: 1 nM 0.84% | 8.33 nM -1.89% | 100 nM 0.86% | 833.33 nM 0.99% | 10000 nM 0.91%

COc1cc(Cc2cnc(N)nc2N)cc(OC)c1OC [trimethoprim]
inactive: 1 nM -0.11% | 8.33 nM 0.21% | 100 nM -0.75% | 833.33 nM 2.08% | 10000 nM 2.04%

CN1CCN(CC(=O)N2c3ccccc3C(=O)Nc3cccnc32)CC1 [pirenzepine]
inactive: 1 nM -0.09% | 8.33 nM -0.92% | 100 nM -2.09% | 833.33 nM -0.6% | 10000 nM -1.86%

CC(C)c1cc(CNc2nc(Nc3cc(C4CC4)[nH]n3)cc(N3CCN(C)CC3)n2)on1
inactive: 1 nM 0.13% | 8.33 nM 1.15% | 100 nM 0.48% | 833.33 nM -4.78% | 10000 nM -15%

CC1(C)C(=O)NC2=C1C(=O)C(=O)c1ccccc12
inactive: 1 nM 0.25% | 8.33 nM -0.49% | 100 nM -0.78% | 833.33 nM 1.58% | 10000 nM -10.5%

O=Cc1cn(Cc2ccc(Cl)cc2)c2ccccc12 [oncrasin-1]
inactive: 1 nM 1.13% | 8.33 nM -1.86% | 100 nM 2.77% | 833.33 nM 2.11% | 10000 nM 2.76%

CC(=O)O[C@@]12CO[C@@H]1C[C@H](O)[C@@]1(C)C(=O)[C@H](O)C3=C(C)[C@@H](O)C[C@@](O)([C@@H](OC(=O)c4ccccc4)[C@H]21)C3(C)C [10-deacetylbaccatin]
inactive: 1 nM -0.5% | 8.33 nM 0.94% | 100 nM -1.67% | 833.33 nM -4.55% | 10000 nM -2.63%

O=C(O)c1cccc(-c2noc(-c3ccccc3F)n2)c1 [ataluren]
inactive: 1 nM -0.23% | 8.33 nM 0.96% | 100 nM 0.68% | 833.33 nM 2.99% | 10000 nM 2.92%

C[C@H](N)C(=O)N[C@@H](CCC(N)=O)C(=O)O [dipeptamin]
inactive: 1 nM -0.51% | 8.33 nM 1.67% | 100 nM -0.9% | 833.33 nM 0.75% | 10000 nM 0.66%

O=C(Nc1ccc(Cl)cc1)Nc1ccc(Cl)c(Cl)c1 [triclocarban]
inactive: 1 nM -2.22% | 8.33 nM -0.87% | 100 nM 0.35% | 833.33 nM -1.44% | 10000 nM -0.6%

CC(=O)OCC(=O)[C@@]1(OC(C)=O)[C@@H](C)C[C@H]2[C@@H]3C[C@H](F)C4=CC(=O)C=C[C@]4(C)[C@@]3(F)[C@@H](O)C[C@@]21C [diflorasone-diacetate]
inactive: 1 nM 3.78% | 8.33 nM 2.43% | 100 nM 1.22% | 833.33 nM 0.13% | 10000 nM 1.53%

CC(C)c1cccc2c(-c3ccccc3)cc(-c3ccc(-c4ccc(C(=O)O)cc4)[nH]3)nc12
inactive: 1 nM 5.04% | 8.33 nM 4.89% | 100 nM 3.09% | 833.33 nM 5.27% | 10000 nM 3.56%

O=C(O)c1nc(=O)[nH]c(=O)[nH]1 [oxonic-acid]
inactive: 1 nM -6.02% | 8.33 nM -2.79% | 100 nM 1.25% | 833.33 nM 0.64% | 10000 nM -0.52%

C=CCN1CC[C@]23c4c5ccc(O)c4O[C@H]2[C@@H](OCCOCCOCCOCCOCCOCCOCCOC)CC[C@@]3(O)[C@H]1C5 [naloxegol]
inactive: 1 nM 2.88% | 8.33 nM 0.75% | 100 nM 1.49% | 833.33 nM 0.6% | 10000 nM -1.7%
